Out of some 1,400 compounds screened, about 60 (4%) were called active. Inconclusive results (about 7%) are left out. Calls come from the whole dose curve; as a rule, active = well fitted inhibition curve with a large enough effect; inconclusive = small, poorly fitted or top-dose-only effect; inactive = flat fitted curve, though single readings scatter. The list is a sample of the results.
% is set by controls: 0 for no effect and ±100 for the full control effect; potency is the fitted concentration of half-maximal effect.

Sequence of Luciferin 4-monooxygenase (Photinus pyralis) (P08659 whole entry, looked up): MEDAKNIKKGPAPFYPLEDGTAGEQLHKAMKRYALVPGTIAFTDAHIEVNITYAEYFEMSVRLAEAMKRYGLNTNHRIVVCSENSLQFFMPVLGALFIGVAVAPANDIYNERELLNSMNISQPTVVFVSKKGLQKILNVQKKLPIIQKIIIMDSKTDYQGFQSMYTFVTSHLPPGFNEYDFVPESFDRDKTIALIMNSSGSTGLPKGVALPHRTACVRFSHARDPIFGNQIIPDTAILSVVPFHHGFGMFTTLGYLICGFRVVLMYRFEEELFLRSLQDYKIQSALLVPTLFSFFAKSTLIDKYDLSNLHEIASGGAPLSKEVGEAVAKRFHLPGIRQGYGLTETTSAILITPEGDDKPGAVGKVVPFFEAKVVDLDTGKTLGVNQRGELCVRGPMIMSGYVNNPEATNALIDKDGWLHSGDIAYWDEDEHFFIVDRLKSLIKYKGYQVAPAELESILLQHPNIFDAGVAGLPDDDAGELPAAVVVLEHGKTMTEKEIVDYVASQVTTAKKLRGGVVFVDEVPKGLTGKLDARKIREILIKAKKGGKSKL

The assay concerns the target Luciferin 4-monooxygenase (Photinus pyralis) (UniProt P08659). The experiment in a line: Nrf2 qHTS screen for inhibitors: Purified Fluc Biochemical Counterscreen for Hit Validation. Note: nearly all actives have a fitted effect of over 65% in size. Particulars: purified firefly luciferase, luminescence inhibition; series mostly up to 57.5 µM; activity change, negative = inhibition: at the top concentration. From the text: Nrf2 is a transcription factor that maintains cellular redox homoestasis and protects cells from xenobiotics. Nrf2 binds to the antioxidant response element (ARE) to induce gene expression of a broad spectrum of genes that encode for antioxidants. […] Finding a small molecule that act as an inhibitor of Nrf2 function would represent a novel therapeutic target that could lead to improvement in survival of patients undergoing chemo- and/or radio- therapy.
A biochemical assay in 1536 well format was developed and utilized to remove compounds that inhibit the luciferase reporter (Fluc) rather than the Nrf2 enzyme. Inhibition of this assay = false positive inhibition of Nrf2.
NIH Chemical Genomics Center [NCGC]
NIH Molecular Libraries Probe Centers Network [MLPCN]
Assay Submitter (PI): Shyam Biswal, Johns Hopkins University
[1] Shibata T., et al., Genetic alteration of Keap1 confers constitutive Nrf2 activation and resistance to chemotherapy in gallbladder cancer. Gastroenterology, 2008.
[2] Sjoblom T., et al., The consensus coding sequences of human breast and colorectal cancers. Science, 2006.
Three microliter of substrate solution containing 50mM Tris acetate, 13.3 mM Mg-acetate, 0.01mM ATP, 0.01% Tween, 0.05% BSA and 0.01mM D-Luciferin (Sigma, #L9504) was dispensed into 1536 well white solid bottom assay plate (Greiner Bio, #789173-F). Twenty-three nanoliter of compounds dissolved in DMSO at different concentrations was added to the plate using a Kalypsys 1536-pin tool. Then 1 uL of firefly luciferase reagent containing 50mM Tris-acetate and 0.04uM P. pyralis luciferase (Sigma, #L9506) was added. The final DMSO concentration was maintained at 0.56%. Luminescence signal was acquired using the PerkinElmer Viewlux plate reader after incubation at room temperature for 10 minutes.
For orientation: Quantitative high-throughput screening tests each substance at several concentrations.
Regarding `O=c1[nH]c(SCc2cccc(F)c2)nc2ccccc12`, the “activity change, negative = inhibition” value was -12.6% (inactive).
For the molecule `Cn1nccc1C(=O)NC1CCCc2c1cnn2-c1ccc(F)cc1F` (stereo not given), the “activity change, negative = inhibition” value is 2.08% (inactive).
The same measure, in the same setting: in the case of `O=C(Nc1ccc(Br)cn1)C1CCN(S(=O)(=O)c2cccs2)CC1` it was 1.61% (inactive).
Same read-out and setting: in the case of `COc1ccc(CC(=O)Nc2nc(-c3ccc(F)c(F)c3)cs2)cc1OC` it was -1.67% (inactive); in that of `CC(=O)N1c2ccc(S(=O)(=O)N3CCCC(C(=O)NCc4ccc(Cl)cc4)C3)cc2CC1C` (stereo not given), -0.0313% (inactive).
Still for that read-out and setting: in the case of `Cc1ccc(S(=O)(=O)N2C[C@@H]3CCCC[C@@H]3[C@@H](C)[C@H]2c2cn(Cc3ccccc3)c3ccc(F)cc23)cc1` it was 2% (inactive).
For the molecule `O=C(OCCOc1ccccc1Cl)c1cc(S(=O)(=O)N2CCCCC2)ccc1N1CCOCC1`, the “activity change, negative = inhibition” value is 2.03% (inactive).
The same measure, in the same setting: in the case of `CCCCCCCCn1c2c(c(=N)c3c1CCC3)CCCC2` it was 1.69% (inactive); in that of `Cc1nc(N2CCOCC2)c2c(C)c(C(=O)Nc3ccc(C(F)(F)F)cc3)sc2n1`, -11.7% (inactive).
Regarding `C[n+]1ccc(/C=C/c2c[nH]c3ccccc23)cc1`, the “activity change, negative = inhibition” value is 2.78% (inactive).
As to `CC(=O)N1c2ccc(S(=O)(=O)N3CCCC(C(=O)Nc4cccc(Cl)c4)C3)cc2CC1C` (stereo not given), the “activity change, negative = inhibition” value is 2.21% (inactive).
Regarding `Cc1cc(C)c(-c2csc(NC(=O)CCCc3nc4ccccc4c(=O)[nH]3)n2)c(C)c1`, the “activity change, negative = inhibition” value was 1.65% (inactive).
The same measure, in the same setting: the value for `COCCn1c(SCC(=O)Nc2ccccc2F)nc2c(c1=O)SCC2` was -0.508% (inactive); that for `COc1ccc(OC)c(Cc2cnc3nc(N)nc(N)c3c2C)c1` was -2.63% (inactive); that for `CC1(C)CC(N2CCN(C(c3ccccc3)c3ccccc3)CC2)=CC(=[N+]2CCCCC2)C1` was -16% (inactive).
Still for that read-out and setting: in the case of `C=CCC1(CC=C)CCCN1C(=O)c1cc(COc2ccc(-n3cncn3)cc2)on1` it was 0.848% (inactive); in that of `O=C(CC(O)(C(F)(F)F)C(F)(F)F)Nc1ccc(Cl)c(Cl)c1`, 1.69% (inactive).
Take `CCC(C)N1C(=O)S/C(=C/c2ccc(Sc3nc4ccccc4[nH]3)o2)C1=O` (stereo not given): the “activity change, negative = inhibition” value was -3.17% (inactive).
Still for that read-out and setting: the value for `CCOC(=O)c1cnc(-n2nc(C)cc2C)nc1NNc1cc(C)nc(-c2ccccc2)n1` was 4.06% (inactive).
Still for that read-out and setting: the value for `Cc1cccc(N2CCN(C(=O)CCS(=O)(=O)c3ccc4c(c3)NC(=O)C(C)S4)CC2)c1C` (stereo not given) was 2.31% (inactive).
On the same count and under the same terms, in the case of `COc1ccc(CCNC(=O)c2ccc(CS(=O)(=O)c3ccc(Br)cc3)o2)cc1OC` it was -8.22% (inactive); in that of `O=C1C=C(c2ccnc3cc(Cl)ccc23)C[C@@H](c2ccc3c(c2)OCO3)C1`, -0.462% (inactive).
Take `Cc1ccc(S(=O)(=O)N2CCN(c3ncnc4ccccc34)CC2)cc1`: the Potency result is “inactive”.
Same read-out and setting: the value for `O=C(CN1C(=O)c2ccccc2S1(=O)=O)N1CCc2ccccc21` was 4.26 µM (active).
With `OCCCNc1nccc(-c2cc(Nc3cccc(Cl)c3)ncn2)n1`, the “activity change, negative = inhibition” value was -22.4% (inactive).
Turning to `CC(=O)OC(C)C[N+](C)(C)C` (stereo not given), the “activity change, negative = inhibition” value is -2.04% (inactive).
Same read-out and setting: the value for `CCNS(=O)(=O)c1ccc(CCC(=O)N2CCN(c3cc(Cl)ccc3C)CC2)cc1` was 2.95% (inactive); that for `CC(=O)N1CCCc2cc(S(=O)(=O)N3CCCC(C(=O)N4CCN(c5cccc(Cl)c5)CC4)C3)ccc21` (stereo not given) was -0.273% (inactive); that for `CC(C)Cn1c(N)c(C(=O)COC(=O)CN2C(=O)C3CC=CCC3C2=O)c(=O)n(C)c1=O` (stereo not given) was 0.523% (inactive).
The same measure, in the same setting: the value for `CC1(C)O[C@@H]2CC3C4C[C@H](F)C5=CC(=O)C=CC5(C)C4C(O)CC3(C)[C@]2(C(=O)CO)O1` (stereo not given in full) was -1.87% (inactive).
The same measure, in the same setting: the value for `Cc1oc2c(F)c(F)c(F)c(F)c2c1S(=O)(=O)Nc1cccc(C(F)(F)F)c1` was -1.25% (inactive); that for `COc1ccc(N2CCN(C(=O)CSCc3nc(-c4ccccc4Cl)oc3C)CC2)cc1` was 0.323% (inactive).
For `COc1ccc(C(=O)C[n+]2ccc(N)c(C)c2C)cc1`, the “activity change, negative = inhibition” value is -0.956% (inactive).
Same read-out and setting: in the case of `N#CC(C#N)=CN=c1ccn(Cc2ccc(Cl)cc2Cl)cc1` it was -2.69% (inactive); in that of `COc1ccc(CCNc2cc(N3CCN(C(=O)c4ccccc4OC)CC3)ccc2[N+](=O)[O-])cc1OC`, -10.5% (inactive).
For `CCCN(c1ccc(C(C)C)cc1)S(=O)(=O)c1c(C)[nH]c(=O)[nH]c1=O`, the “activity change, negative = inhibition” value was -1.53% (inactive).
The same measure, in the same setting: in the case of `CC[C@H]1CN2CCc3cc(OC)c(OC)cc3[C@@H]2C[C@@H]1C[C@H]1NCCc2cc(OC)c(OC)cc21` it was 0.375% (inactive).
Consider `CCCOc1ccc(Cc2c(Cl)nc(SC)nc2NC)cc1`, for which the “activity change, negative = inhibition” value was -1.64% (inactive).
With `O=C(Nc1ccncc1)c1c(F)cccc1F`, the “activity change, negative = inhibition” value is 0.655% (inactive).
On to `O=C(CSc1nnc2c(n1)[nH]c1ccccc12)NC1CCCCC1`, for which the “activity change, negative = inhibition” value was -1.71% (inactive).
Same read-out and setting: in the case of `CC1CCCN(S(=O)(=O)c2ccc(C(=O)Nc3nnc(-c4ccncc4)o3)cc2)C1` (stereo not given) it was 2.31% (inactive); in that of `Cc1ccc(NC(=O)C2CC(=O)N(c3ccc4c(c3)OCCO4)C2)cc1S(=O)(=O)N1CCCCCC1` (stereo not given), -12.3% (inactive); in that of `CCOc1ccc(S(=O)(=O)N2CCCCC2)cc1NC(=O)CN1CCCC1c1cccs1` (stereo not given), -0.627% (inactive).
On the same count and under the same terms, in the case of `O/N=C(\C[n+]1ccccc1)c1ccc(Br)cc1` it was -0.184% (inactive); in that of `CCCOc1ccc(C(=O)Nc2ccc3oc(-c4cccc(Cl)c4Cl)nc3c2)cc1`, 0.869% (inactive); in that of `O=C(CCC(=O)N1CCN(S(=O)(=O)c2ccc(Cl)cc2)CC1)NCc1cccc(C(F)(F)F)c1`, 2.67% (inactive).
On to `CN(Cc1cccnc1)C(=O)c1cc(COc2ccc3ncccc3c2)on1`, for which the “activity change, negative = inhibition” value is -3.7% (inactive).
Same read-out and setting: in the case of `CC(=O)Nc1ccc(Nc2c3ccccc3nc3ccccc23)cc1` it was -10.2% (inactive).
For `COc1cccc(-c2nnc(NC(=O)c3ccc(S(=O)(=O)N(CC(C)C)CC(C)C)cc3)o2)c1`, the “activity change, negative = inhibition” value is -0.563% (inactive).
On the same count and under the same terms, the value for `Cc1cc(C(=O)NC2CCCc3c2cnn3-c2cccc(C)c2C)c(C)o1` (stereo not given) was -15.8% (inactive); that for `CN(C)c1ccc(/C=C/c2sc3ccccc3[n+]2CCCCBr)cc1` was 2.47% (inactive).
The same measure, in the same setting: the value for `COc1cccc(-c2nc(CS(=O)(=O)CC(=O)N3CCN(c4cc(C)ccc4C)CC3)c(C)o2)c1` was -16.5% (inactive); that for `Cc1c(Cl)cccc1NC(=O)Cn1cc(C(=O)c2cccs2)c2ccccc21` was -11.4% (inactive).
The same measure, in the same setting: in the case of `Cc1ccc(NS(=O)(=O)c2cccs2)cc1S(=O)(=O)N1CCCCCC1` it was -0.678% (inactive).
Regarding `CC(=NNC(=S)N1CCCCCC1)c1ccccn1`, the Potency was 12 µM (active).
For `CNC(=O)c1cccc2nc3ccccc3nc12`, the “activity change, negative = inhibition” value was 1.57% (inactive).
With `Cc1csc[n+]1CCC1CCCCC1`, the “activity change, negative = inhibition” value is -0.381% (inactive).
Same read-out and setting: the value for `CCCCNc1nc2c(c(=O)n(C)c(=O)n2C)n1Cc1cccc(OC)c1` was 2.33% (inactive).
As to `CC1CCN(S(=O)(=O)c2ccc(NC(=O)C3CC(=O)N(c4ccccc4)C3)cc2)CC1` (stereo not given), the “activity change, negative = inhibition” value is -0.62% (inactive).
Still for that read-out and setting: in the case of `Cc1cc(C)cc(NS(=O)(=O)c2ccc(Oc3ncc(C(F)(F)F)cc3Cl)cc2)c1` it was 1.28% (inactive).

Source of the values: PubChem BioAssay AID720522 (National Center for Advancing Translational Sciences (NCATS), 2013).
